What was measured:
Test in all cases: DAPPL (digital affinity profiling via proximity ligation, sequencing); 10 mM Tris-HCl pH 7.5, 50 mM NaCl, 1 mM DTT, 4% glycerol, room temperature, 30 min; GST-TFs on glutathione beads, 16-mer random dsDNA library, 0.1% formaldehyde crosslink after washing; high values mean tight binding
Details in all cases: protein: recombinant; tags: N-terminal GST; dsDNA, one strand shown
FLI1 = molecular target: T1, FLI1 (Homo sapiens, UniProt Q01543 1-452)
T1 sequence: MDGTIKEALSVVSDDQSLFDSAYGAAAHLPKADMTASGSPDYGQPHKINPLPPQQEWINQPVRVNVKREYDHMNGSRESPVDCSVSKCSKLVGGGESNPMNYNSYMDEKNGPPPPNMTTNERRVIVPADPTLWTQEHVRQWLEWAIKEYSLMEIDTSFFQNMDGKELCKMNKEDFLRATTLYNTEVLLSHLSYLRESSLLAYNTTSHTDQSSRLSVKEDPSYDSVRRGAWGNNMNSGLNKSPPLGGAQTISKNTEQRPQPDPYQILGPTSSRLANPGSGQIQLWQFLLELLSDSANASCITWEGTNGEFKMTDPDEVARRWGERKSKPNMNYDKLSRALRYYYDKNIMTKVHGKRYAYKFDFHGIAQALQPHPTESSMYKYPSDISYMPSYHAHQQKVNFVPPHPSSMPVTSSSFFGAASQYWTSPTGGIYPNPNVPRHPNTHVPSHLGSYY
Summary of the method: (§1)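 After expression in yeast as GST fusions, human transcription factors were bound to glutathione beads, DNA-barcoded and mixed with a tag-only sample. The pools were incubated with 200 nmole of a 16-mer random double-stranded DNA library in Tris/NaCl/DTT/glycerol buffer (30 min, room temperature), washed and crosslinked with 0.1% formaldehyde. Proximity ligation with BsaI/T4 ligase ran for 1 h at 37 °C, before PCR amplification and sequencing on an Illumina NextSeq500. Binding signal is a hexamer's read frequency for a factor divided by its frequency for the tag-only sample.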

ELK1 = molecular target: T2, ELK1 (Homo sapiens, UniProt P19419 1-428)
T2 sequence: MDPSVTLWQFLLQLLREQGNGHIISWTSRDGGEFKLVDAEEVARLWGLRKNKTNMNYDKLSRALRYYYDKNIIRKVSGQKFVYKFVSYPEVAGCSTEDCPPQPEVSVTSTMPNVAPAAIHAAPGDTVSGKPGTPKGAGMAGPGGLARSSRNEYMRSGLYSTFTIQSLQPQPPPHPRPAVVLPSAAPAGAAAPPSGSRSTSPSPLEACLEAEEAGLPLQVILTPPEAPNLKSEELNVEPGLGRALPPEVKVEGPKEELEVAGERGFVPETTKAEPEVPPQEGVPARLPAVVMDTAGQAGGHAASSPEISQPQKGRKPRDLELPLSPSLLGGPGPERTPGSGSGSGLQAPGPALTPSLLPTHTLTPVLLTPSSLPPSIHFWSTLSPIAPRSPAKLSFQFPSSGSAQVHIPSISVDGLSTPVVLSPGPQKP
Summary of the method: as §1

GABPA = molecular target: T3, GABPA (Homo sapiens, UniProt Q06546 1-454)
T3 sequence: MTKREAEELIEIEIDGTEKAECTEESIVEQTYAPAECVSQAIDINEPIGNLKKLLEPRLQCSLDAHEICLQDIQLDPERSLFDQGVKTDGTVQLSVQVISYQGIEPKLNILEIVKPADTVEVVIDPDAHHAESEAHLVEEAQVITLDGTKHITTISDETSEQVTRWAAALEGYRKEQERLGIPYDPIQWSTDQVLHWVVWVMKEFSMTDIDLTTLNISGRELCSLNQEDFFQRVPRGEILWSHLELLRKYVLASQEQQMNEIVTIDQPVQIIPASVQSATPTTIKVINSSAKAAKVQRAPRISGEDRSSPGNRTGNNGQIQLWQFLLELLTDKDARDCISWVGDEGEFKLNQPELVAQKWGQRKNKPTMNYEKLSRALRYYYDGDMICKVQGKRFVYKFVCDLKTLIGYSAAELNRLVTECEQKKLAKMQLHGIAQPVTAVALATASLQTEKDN
Summary of the method: as §1

ERG = molecular target: T4, ERG (Homo sapiens, UniProt P11308 1-479)
T4 sequence: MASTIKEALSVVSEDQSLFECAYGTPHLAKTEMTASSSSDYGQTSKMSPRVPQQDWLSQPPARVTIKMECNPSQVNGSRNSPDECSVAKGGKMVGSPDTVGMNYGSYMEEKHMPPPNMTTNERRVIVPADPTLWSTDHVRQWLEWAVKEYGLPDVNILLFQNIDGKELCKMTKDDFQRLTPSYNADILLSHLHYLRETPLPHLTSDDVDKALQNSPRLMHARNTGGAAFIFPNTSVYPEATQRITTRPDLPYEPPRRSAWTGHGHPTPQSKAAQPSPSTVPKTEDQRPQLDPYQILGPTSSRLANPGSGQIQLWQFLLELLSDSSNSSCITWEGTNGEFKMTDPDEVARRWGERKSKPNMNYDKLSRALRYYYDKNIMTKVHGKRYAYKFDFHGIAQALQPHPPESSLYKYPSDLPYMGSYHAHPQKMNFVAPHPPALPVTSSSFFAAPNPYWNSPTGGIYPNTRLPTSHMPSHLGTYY
Summary of the method: as §1

EHF = molecular target: T5, EHF (Homo sapiens, UniProt Q9NZC4 1-300)
T5 sequence: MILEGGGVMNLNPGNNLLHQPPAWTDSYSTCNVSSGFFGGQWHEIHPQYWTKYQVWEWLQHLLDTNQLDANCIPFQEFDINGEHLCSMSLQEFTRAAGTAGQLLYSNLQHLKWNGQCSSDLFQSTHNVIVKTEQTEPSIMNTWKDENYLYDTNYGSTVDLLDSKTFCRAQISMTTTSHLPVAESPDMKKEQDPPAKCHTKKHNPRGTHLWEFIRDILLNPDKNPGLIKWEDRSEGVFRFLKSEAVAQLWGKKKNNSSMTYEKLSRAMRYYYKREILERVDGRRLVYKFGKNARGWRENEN
Summary of the method: as §1

SPI1 = SPI1 (Homo sapiens, UniProt P17947 1-270)
Summary of the method: as §1

SPIB = SPIB (Homo sapiens, UniProt Q01892 1-262)
Summary of the method: as §1

ETV5 = ETV5 (Homo sapiens, UniProt P41161 1-510)
Summary of the method: as §1

SPIC = molecular target: T6, SPIC (Homo sapiens, UniProt Q8N5J4 1-248)
T6 sequence: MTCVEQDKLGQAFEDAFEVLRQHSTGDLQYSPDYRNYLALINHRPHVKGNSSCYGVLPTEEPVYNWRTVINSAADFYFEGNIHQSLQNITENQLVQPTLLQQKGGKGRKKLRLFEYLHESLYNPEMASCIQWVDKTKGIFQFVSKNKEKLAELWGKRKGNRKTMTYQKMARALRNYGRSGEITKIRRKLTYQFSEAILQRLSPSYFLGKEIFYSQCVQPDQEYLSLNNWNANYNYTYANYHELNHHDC
Summary of the method: as §1

ELF4 = ELF4 (Homo sapiens, UniProt Q99607 1-663)
Summary of the method: as §1

ETV1 = ETV1 (Homo sapiens, UniProt P50549 1-477)
Summary of the method: as §1

ETV3L = molecular target: T7, ETV3L (Homo sapiens, UniProt Q6ZN32 1-361)
T7 sequence: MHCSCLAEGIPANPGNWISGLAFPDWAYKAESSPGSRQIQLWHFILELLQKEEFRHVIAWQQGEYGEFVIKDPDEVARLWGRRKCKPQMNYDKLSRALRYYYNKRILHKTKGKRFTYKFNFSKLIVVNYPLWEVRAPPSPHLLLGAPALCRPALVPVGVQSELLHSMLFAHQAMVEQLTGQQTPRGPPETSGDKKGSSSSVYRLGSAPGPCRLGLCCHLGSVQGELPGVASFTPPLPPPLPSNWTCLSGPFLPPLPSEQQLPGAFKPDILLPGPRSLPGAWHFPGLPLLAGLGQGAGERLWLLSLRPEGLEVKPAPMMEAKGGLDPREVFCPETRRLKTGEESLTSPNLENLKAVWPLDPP
Summary of the method: as §1

ETS2 = molecular target: T8, ETS2 (Homo sapiens, UniProt P15036 1-469)
T8 sequence: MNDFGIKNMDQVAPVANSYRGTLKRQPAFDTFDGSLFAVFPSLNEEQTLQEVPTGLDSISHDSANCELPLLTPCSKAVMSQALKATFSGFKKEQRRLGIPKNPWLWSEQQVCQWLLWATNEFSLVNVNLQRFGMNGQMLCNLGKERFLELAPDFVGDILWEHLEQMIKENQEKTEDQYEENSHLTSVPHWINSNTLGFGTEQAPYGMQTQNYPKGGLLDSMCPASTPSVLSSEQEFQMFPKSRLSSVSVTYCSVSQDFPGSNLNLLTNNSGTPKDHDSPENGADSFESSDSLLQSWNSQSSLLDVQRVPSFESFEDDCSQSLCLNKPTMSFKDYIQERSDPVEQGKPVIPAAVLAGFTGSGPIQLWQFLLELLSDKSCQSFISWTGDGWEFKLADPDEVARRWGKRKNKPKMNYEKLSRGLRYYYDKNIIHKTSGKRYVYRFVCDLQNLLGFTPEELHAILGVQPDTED
Summary of the method: as §1

ETV3 = molecular target: T9, ETV3 (Homo sapiens, UniProt P41162-2 1-143)
T9 sequence: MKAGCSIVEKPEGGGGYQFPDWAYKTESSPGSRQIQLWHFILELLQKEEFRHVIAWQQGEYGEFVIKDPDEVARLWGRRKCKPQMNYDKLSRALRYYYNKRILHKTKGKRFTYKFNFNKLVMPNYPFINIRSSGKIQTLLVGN
Summary of the method: as §1

ETV6 = ETV6 (Homo sapiens, UniProt P41212 1-452)
Summary of the method: as §1

ETV6, sequence (P41212 whole entry): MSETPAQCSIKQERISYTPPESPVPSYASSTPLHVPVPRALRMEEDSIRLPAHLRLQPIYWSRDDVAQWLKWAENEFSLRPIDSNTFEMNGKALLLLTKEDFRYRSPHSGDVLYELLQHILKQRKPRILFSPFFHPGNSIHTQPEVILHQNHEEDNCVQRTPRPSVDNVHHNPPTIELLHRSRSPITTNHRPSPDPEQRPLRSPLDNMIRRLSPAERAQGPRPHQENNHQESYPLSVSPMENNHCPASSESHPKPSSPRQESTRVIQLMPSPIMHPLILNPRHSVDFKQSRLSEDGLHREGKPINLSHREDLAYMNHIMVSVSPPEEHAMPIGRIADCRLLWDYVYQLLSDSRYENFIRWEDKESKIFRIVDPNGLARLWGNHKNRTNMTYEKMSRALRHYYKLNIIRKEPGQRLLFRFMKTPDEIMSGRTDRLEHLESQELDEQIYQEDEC
SPIB, sequence (Q01892 whole entry): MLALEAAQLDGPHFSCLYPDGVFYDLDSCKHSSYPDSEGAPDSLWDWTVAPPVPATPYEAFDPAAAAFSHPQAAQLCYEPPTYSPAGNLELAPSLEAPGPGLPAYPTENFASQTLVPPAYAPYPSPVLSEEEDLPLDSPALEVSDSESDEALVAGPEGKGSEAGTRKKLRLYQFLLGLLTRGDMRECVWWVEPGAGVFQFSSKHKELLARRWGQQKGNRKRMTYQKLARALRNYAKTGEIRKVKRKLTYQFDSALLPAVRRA
ETV1, sequence (P50549 whole entry): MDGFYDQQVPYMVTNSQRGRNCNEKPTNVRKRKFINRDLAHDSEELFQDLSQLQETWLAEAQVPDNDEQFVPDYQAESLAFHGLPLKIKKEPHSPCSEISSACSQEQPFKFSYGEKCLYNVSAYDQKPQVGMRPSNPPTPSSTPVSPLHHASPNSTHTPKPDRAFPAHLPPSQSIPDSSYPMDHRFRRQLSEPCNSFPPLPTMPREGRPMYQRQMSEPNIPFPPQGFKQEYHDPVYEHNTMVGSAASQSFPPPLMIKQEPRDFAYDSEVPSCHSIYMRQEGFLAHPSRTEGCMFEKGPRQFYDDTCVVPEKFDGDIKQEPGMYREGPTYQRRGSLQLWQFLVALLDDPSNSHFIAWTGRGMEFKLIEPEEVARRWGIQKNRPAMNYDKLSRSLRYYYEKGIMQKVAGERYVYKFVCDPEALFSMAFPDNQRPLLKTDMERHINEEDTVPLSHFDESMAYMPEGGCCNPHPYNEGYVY
ETV5, sequence (P41161 whole entry): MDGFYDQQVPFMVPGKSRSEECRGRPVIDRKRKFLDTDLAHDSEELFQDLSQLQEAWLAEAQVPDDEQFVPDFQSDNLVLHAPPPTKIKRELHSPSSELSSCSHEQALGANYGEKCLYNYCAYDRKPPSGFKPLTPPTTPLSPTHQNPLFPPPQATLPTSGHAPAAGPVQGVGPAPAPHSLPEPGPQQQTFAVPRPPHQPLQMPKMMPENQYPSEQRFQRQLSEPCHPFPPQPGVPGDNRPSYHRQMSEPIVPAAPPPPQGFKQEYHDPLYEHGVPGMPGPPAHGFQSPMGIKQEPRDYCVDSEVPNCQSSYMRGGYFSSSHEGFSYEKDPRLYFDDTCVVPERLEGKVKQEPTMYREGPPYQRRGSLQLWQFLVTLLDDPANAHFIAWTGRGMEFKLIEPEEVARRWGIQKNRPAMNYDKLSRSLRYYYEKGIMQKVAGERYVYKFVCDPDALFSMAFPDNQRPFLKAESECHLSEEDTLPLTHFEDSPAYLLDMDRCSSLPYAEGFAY
ELF4, sequence (Q99607 whole entry): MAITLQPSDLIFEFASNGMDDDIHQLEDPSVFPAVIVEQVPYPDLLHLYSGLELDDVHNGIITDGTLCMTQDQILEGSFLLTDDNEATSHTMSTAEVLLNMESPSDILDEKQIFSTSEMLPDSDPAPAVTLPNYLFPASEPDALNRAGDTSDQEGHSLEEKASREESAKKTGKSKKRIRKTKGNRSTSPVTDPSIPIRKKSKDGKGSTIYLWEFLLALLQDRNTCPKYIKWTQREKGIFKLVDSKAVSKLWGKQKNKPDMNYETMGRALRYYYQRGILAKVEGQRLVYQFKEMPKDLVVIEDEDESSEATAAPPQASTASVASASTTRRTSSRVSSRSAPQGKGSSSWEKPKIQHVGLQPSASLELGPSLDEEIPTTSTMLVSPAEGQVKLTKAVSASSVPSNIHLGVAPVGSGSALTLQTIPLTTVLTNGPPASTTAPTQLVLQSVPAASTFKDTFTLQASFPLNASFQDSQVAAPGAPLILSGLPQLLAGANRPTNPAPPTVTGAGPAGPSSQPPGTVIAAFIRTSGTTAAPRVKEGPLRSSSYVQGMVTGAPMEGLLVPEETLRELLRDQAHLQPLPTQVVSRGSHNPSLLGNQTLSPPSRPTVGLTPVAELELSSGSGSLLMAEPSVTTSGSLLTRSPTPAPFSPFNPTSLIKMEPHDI

Which results are given for TGGTCA?
binding signal (FLI1): 1.11 fold enrichment (6-mer frequency, TF over GST control); binding signal (ELK1): 1 fold enrichment (6-mer frequency, TF over GST control); binding signal (GABPA): 1.17 fold enrichment (6-mer frequency, TF over GST control); binding signal (ERG): 1.06 fold enrichment (6-mer frequency, TF over GST control); binding signal (EHF): 1.01 fold enrichment (6-mer frequency, TF over GST control); binding signal (SPI1): 1.05 fold enrichment (6-mer frequency, TF over GST control); binding signal (SPIB): 1.07 fold enrichment (6-mer frequency, TF over GST control); binding signal (ETV5): 1.02 fold enrichment (6-mer frequency, TF over GST control); binding signal (SPIC): 1.07 fold enrichment (6-mer frequency, TF over GST control); binding signal (ELF4): 1.06 fold enrichment (6-mer frequency, TF over GST control); binding signal (ETV1): 1.02 fold enrichment (6-mer frequency, TF over GST control); binding signal (ETV3L): 1.1 fold enrichment (6-mer frequency, TF over GST control); binding signal (ETS2): 1.13 fold enrichment (6-mer frequency, TF over GST control); binding signal (ETV3): 1.01 fold enrichment (6-mer frequency, TF over GST control); binding signal (ETV6): 1.04 fold enrichment (6-mer frequency, TF over GST control)

Source: PMC7862700, “An all-to-all approach to the identification of sequence-specific readers for epigenetic DNA modifications on cytosine”
